This note sets out measurements from PubChem BioAssay (NCI).

SMILES strings stand for the structures. The panel holds about 83,000 compounds, 20% with a hit somewhere; the sample as a whole holds those more often.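 Single-dose data. Exposure time 48 hours. Values below 10 considered active.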 A number with no mark means an inactive call. The source made the active and inactive calls.

Among the test systems are HCT-15 colon; HT29 colon; SNB-75 CNS; SNB-19 CNS; U251 CNS; PC-3 prostate; SK-MEL-5 melanoma; UACC-62 melanoma; LOX IMVI melanoma; SK-MEL-28 melanoma; SK-MEL-2 melanoma; EKVX NSCLC; SN12C renal; UO-31 renal; TK-10 renal; ACHN renal; CAKI-1 renal; A498 renal; CCRF-CEM leukemia; MOLT-4 leukemia.
Holding throughout (assay): NCI-60 one-dose screen, 48 h (100 = growth as untreated, 0 = no growth, -100 = all killed)
Common to all, as to conditions: 10 µM unless noted

With `CN(C)c1ccc(CNCCO)cc1`, the growth in the test with HCT-15 colon was 106%; in the test on HT29 colon it was 69.1%; in the test with SNB-75 CNS, 101%; with SNB-19 CNS, 98.5%; with U251 CNS it was 89.4%; with PC-3 prostate, 68.5%. The growth is 99.9% in the test with SK-MEL-5 melanoma; 90.2% in the test with UACC-62 melanoma; 102% in the test with LOX IMVI melanoma; 81.7% in the test on SK-MEL-28 melanoma; 65.8% with SK-MEL-2 melanoma; 103% with EKVX NSCLC. Further, the growth is 99.9% with SN12C renal; 91.5% with UO-31 renal; 82.9% with TK-10 renal; 102% in the test on ACHN renal; 101% in the test with CAKI-1 renal; 111% with A498 renal. For the same molecule, the growth with CCRF-CEM leukemia was 88.4%; in the test on MOLT-4 leukemia it was 99%.
Take `CC1(C)N=C(N)N=C(N)N1c1ccc(S(=O)(=O)Nc2nccs2)cc1`: the growth is 103% in the test with HCT-15 colon; 102% in the test on HT29 colon; 64.9% in the test on SNB-75 CNS; 98.2% in the test with SNB-19 CNS; 103% in the test with U251 CNS; 93.7% in the test on PC-3 prostate. Moreover, the growth with SK-MEL-5 melanoma was 106%; with UACC-62 melanoma it was 93.6%; in the test with LOX IMVI melanoma, 100%; in the test on SK-MEL-28 melanoma it was 106%; with SK-MEL-2 melanoma, 106%; in the test with EKVX NSCLC it was 102%. The growth with SN12C renal is 95.2%; in the test on UO-31 renal it was 89.5%; with TK-10 renal it was 86.1%; in the test with ACHN renal it was 108%; in the test with CAKI-1 renal it was 94.3%; in the test with A498 renal, 96.2%. The growth with CCRF-CEM leukemia is 101%; with MOLT-4 leukemia, 103%.
Take `CCCCCCCCCCOC(=O)c1nn(C(C)=O)c2cc(C)c(C)cc12`: the growth in the test on HCT-15 colon is 98.8%; with HT29 colon, 92.1%; with SNB-75 CNS it was 115%; in the test on SNB-19 CNS, 105%; with U251 CNS, 93.3%; with PC-3 prostate it was 73.7%. For the same molecule, the growth is 99.5% with SK-MEL-5 melanoma; 93.3% with UACC-62 melanoma; 87.9% in the test with LOX IMVI melanoma; 109% with SK-MEL-28 melanoma; 104% with SK-MEL-2 melanoma; 91.6% in the test with EKVX NSCLC. For the same molecule, the growth was 102% in the test with SN12C renal; 71.7% with UO-31 renal; 104% in the test with TK-10 renal; 97.1% in the test with ACHN renal; 88.8% with CAKI-1 renal; 79.1% in the test on A498 renal. In addition, the values for the growth with CCRF-CEM leukemia and in the test on MOLT-4 leukemia were 92.2% and 82.7%, respectively.
As for `N[C@@H]1CCC[C@H]1NCCCCN1C(=O)c2cccc3cc([N+](=O)[O-])cc(c23)C1=O`, the growth in the test on HCT-15 colon was 59.9%; with HT29 colon, 14.3%; in the test with SNB-75 CNS it was 38.1%; in the test on SNB-19 CNS, 39.1%; in the test with U251 CNS, 33.7%; in the test on PC-3 prostate, 39%. Besides, the growth is 62.4% in the test on SK-MEL-5 melanoma; 66.3% with UACC-62 melanoma; 14.9% with LOX IMVI melanoma; 85.7% in the test with SK-MEL-28 melanoma; 78.2% in the test with SK-MEL-2 melanoma; 61.5% with EKVX NSCLC. In addition, the growth was 27.4% in the test with SN12C renal; 61.9% in the test on UO-31 renal; 44.1% with TK-10 renal; 13.3% in the test on ACHN renal; 97.7% with CAKI-1 renal; 52.8% in the test with A498 renal. In addition, the values for the growth with CCRF-CEM leukemia and in the test on MOLT-4 leukemia were 1.99% (active) and -3.36% (active), respectively.
As for `CCOC(=O)C/C(=N\Nc1cc(=O)[nH]c2ccc(OC)cc12)C(=O)OCC`, the growth in the test with HCT-15 colon is 99.7%; in the test with HT29 colon, 110%; in the test with SNB-75 CNS it was 94.6%; in the test with SNB-19 CNS it was 100%; in the test with U251 CNS, 106%; with PC-3 prostate it was 89%. Besides, the growth with SK-MEL-5 melanoma was 99.7%; in the test on UACC-62 melanoma, 90.4%; in the test with LOX IMVI melanoma, 96.6%; in the test on SK-MEL-28 melanoma it was 99.6%; in the test with SK-MEL-2 melanoma, 117%; in the test on EKVX NSCLC, 100%. The growth in the test with SN12C renal was 99.5%; with UO-31 renal, 78.1%; in the test on TK-10 renal it was 114%; with ACHN renal, 98.8%; with CAKI-1 renal, 91.9%; in the test on A498 renal, 106%. The growth was -47.5% (active) with CCRF-CEM leukemia and 26.1% with MOLT-4 leukemia.
`O=c1ccc2ccc(OCCN3CCCCC3)cc2o1`: the growth was 108% with HCT-15 colon; 98.9% in the test with HT29 colon; 105% with SNB-75 CNS; 104% in the test with SNB-19 CNS; 103% in the test with U251 CNS; 23.5% with PC-3 prostate. The growth with SK-MEL-5 melanoma was 107%; in the test on UACC-62 melanoma, 94.1%; in the test on LOX IMVI melanoma, 101%; with SK-MEL-28 melanoma, 102%; in the test with SK-MEL-2 melanoma it was 101%; with EKVX NSCLC, 101%. For the same molecule, the growth is 95.9% with SN12C renal; 80.8% with UO-31 renal; 104% in the test on TK-10 renal; 104% in the test on ACHN renal; 104% with CAKI-1 renal; 85% in the test on A498 renal. The growth with CCRF-CEM leukemia was 0.515% (active); in the test with MOLT-4 leukemia it was 7.74% (active).
Regarding `CC(O)Cc1c[nH]c(=O)[nH]c1=O` (stereo not given), the growth was 97.8% with HCT-15 colon; 114% in the test on HT29 colon; 120% with SNB-75 CNS; 108% with SNB-19 CNS; 95.9% in the test with U251 CNS; 126% in the test on PC-3 prostate. Besides, the growth is 109% in the test with SK-MEL-5 melanoma; 106% with UACC-62 melanoma; 96.5% with LOX IMVI melanoma; 122% in the test on SK-MEL-28 melanoma; 115% with SK-MEL-2 melanoma; 106% with EKVX NSCLC. Besides, the growth was 110% in the test on SN12C renal; 100% in the test on UO-31 renal; 123% in the test on TK-10 renal; 97.9% with ACHN renal; 99.6% in the test on CAKI-1 renal; 87.8% in the test on A498 renal. Also, the growth is 122% in the test on CCRF-CEM leukemia and 101% in the test with MOLT-4 leukemia.
In the case of `COCC(=O)Oc1cc(-c2ccc(C)cc2C)c(OC(=O)COC)c(-c2ccc(C)cc2C)c1`, the growth in the test on HCT-15 colon was 10.2%; with HT29 colon, 34.3%; in the test on SNB-75 CNS, 80.4%; with SNB-19 CNS, 60.9%; in the test on U251 CNS, 46.7%; in the test with PC-3 prostate it was 43.4%. The growth in the test on SK-MEL-5 melanoma is 13.7%; in the test with UACC-62 melanoma, 45.1%; with LOX IMVI melanoma it was 35.6%; in the test with SK-MEL-28 melanoma, 87.9%; in the test on SK-MEL-2 melanoma, 28.9%; in the test on EKVX NSCLC it was 57.1%. In addition, the growth in the test with SN12C renal was 56.4%; in the test with UO-31 renal, 47.7%; in the test on TK-10 renal, 70.9%; in the test on ACHN renal, -18% (active); in the test on CAKI-1 renal it was 9.83% (active); in the test on A498 renal, 68.7%. Also, the growth is 38.9% with CCRF-CEM leukemia and 21.7% in the test with MOLT-4 leukemia.
